Results from PubChem BioAssay (NCI).
This is part of a sample that, as a whole, favours compounds with a hit. Of some 83,000 tested, about 20% had one in any assay.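 Assay: single dose, 48 h. Readout: percent growth (0 = no net growth; negative = cell death). Active: <10.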 A number with no mark means an inactive call. Active and inactive are the calls of the source.

Tests used:
Assay in all cases: NCI-60 one-dose screen, 48 h (100 = growth as untreated, 0 = no growth, -100 = all killed)
Details in all cases: 10 µM unless noted
[1] = tested on: SR leukemia
[2] = tested on: OVCAR-8 ovarian
[3] = tested on: OVCAR-5 ovarian
[4] = tested on: OVCAR-4 ovarian
[5] = tested on: SK-OV-3 ovarian
[6] = tested on: OVCAR-3 ovarian
[7] = tested on: HS 578T breast
[8] = tested on: NCI/ADR-RES ovarian
[9] = tested on: T-47D breast
[10] = tested on: BT-549 breast
[11] = tested on: MDA-MB-435 melanoma
[12] = tested on: SW-620 colon
[13] = tested on: MCF7 breast
[14] = tested on: HCT-116 colon
[15] = tested on: HCC-2998 colon
[16] = tested on: RPMI-8226 leukemia
[17] = tested on: IGROV1 ovarian
[18] = tested on: KM12 colon

SMILES	growth [1]	growth [2]	growth [3]	growth [4]	growth [5]	growth [6] [%]	growth [7] [%]	growth [8]	growth [9]	growth [10]	growth [11]	growth [12]	growth [13]	growth [14]	growth [15]	growth [16]	growth [17]	growth [18] [%]
OC1Cc2ccccc2C1	94.6%	103%	95.4%	110%	111%	104	96	93.9%	102%	97.4%	102%	96.7%	86.2%	97.9%	94.8%			
C=C(C)[C@@H]1CC[C@]2(CO)CC[C@]3(C)[C@H](CC[C@@H]4[C@@]5(C)CC[C@H](O)C(C)(C)[C@@H]5CC[C@]43C)[C@@H]12	42.6%		-21.9% (active)	33.7%	41.3%	64.5		-43.6% (active)	32.2%	49.3%	77.9%	54.6%	42.9%	1.87% (active)		41.2%	35.9%	49.1
CCCCCC/C=C\CCCCCCCCCc1cc(O)cc(OC)c1O	0.217% (active)	-26.1% (active)		-19.5% (active)	6.17% (active)		44.9	-5.84% (active)	-61.8% (active)	3.38% (active)	13.3%	14.9%	6.81% (active)	5.45% (active)	35.7%	-7.09% (active)	-45.4% (active)	12.5
CCOC(=O)c1ccc(NC(C)=O)o1	79.3%	91.3%		107%	92.1%	113	89.6	97.5%	93.5%	104%	103%	78.7%	96.9%	101%	115%	103%	108%	102
CCNCC(C)(C)O		106%	100%	98.7%	110%	117	113	102%	104%	105%	106%	106%	97.1%	101%	109%	107%	112%	113
O=C(c1ccccc1)c1ccc(-c2ccc(O)cc2)cc1	177%	82.8%	108%	45.6%	93.4%	85.8	104	44.5%	50.6%	52.3%	9.71% (active)	45.4%	23.3%	59.4%			25.9%	35.2
COc1ccc(NNS(=O)(=O)O)cc1	93.2%	98.4%	93.3%	111%	102%	114	92.2	92.4%	88.6%	102%	102%	100%	92.9%	100%	110%			105
COC1C(=O)CCC2(CO2)C1(O)C1(C)OC1CCC(C)C (centres undefined)	32.2%		87.2%	89.7%	101%	95.1		86.8%	81.2%	77.4%	63.8%	60.5%	69.1%	52.5%	76.4%	77.4%	-5.17% (active)	74
CC(=O)Nc1ccc(C(=O)c2ccc(S(=O)(=O)Nc3ccccc3)cc2)cc1	105%	84%		95.5%	104%	105		30.6%	99.2%		101%	103%	85.3%	75.4%	-97.1% (active)	68.1%		108
Clc1cccc(Cl)c1C1CSc2ccccc2N=C1c1ccccc1 (centres undefined)	-14% (active)		101%	73%	96.5%	69.6	88.1	73.3%	65.4%	42%	15.4%	3.48% (active)	9.8% (active)	19.3%	95.4%	-14.8% (active)	91.8%	44.1
